# Key:
# Test in all cases: DAPPL (digital affinity profiling via proximity ligation, sequencing); 10 mM Tris-HCl pH 7.5, 50 mM NaCl, 1 mM DTT, 4% glycerol, room temperature, 30 min; GST-TFs on glutathione beads, 16-mer random dsDNA library, 0.1% formaldehyde crosslink after washing; high values mean tight binding
# FEV = target: T1, FEV (Homo sapiens, UniProt Q99581 1-238); details: protein: recombinant; tags: N-terminal GST; dsDNA, one strand shown
# T1 sequence: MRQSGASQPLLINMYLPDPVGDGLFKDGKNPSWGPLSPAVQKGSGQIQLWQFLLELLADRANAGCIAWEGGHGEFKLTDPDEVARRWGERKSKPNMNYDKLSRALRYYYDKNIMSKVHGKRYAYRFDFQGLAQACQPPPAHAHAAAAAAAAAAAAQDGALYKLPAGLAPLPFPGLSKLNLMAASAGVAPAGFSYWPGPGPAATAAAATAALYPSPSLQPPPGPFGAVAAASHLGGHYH
# In short: (§1)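 Human transcription factors were made in yeast as GST fusions, captured on glutathione beads and barcoded with DNA. With a tag-only sample included, the pool was incubated with 200 nmole of a random double-stranded 16-mer DNA library in Tris/NaCl/DTT/glycerol buffer at room temperature for 30 min, then crosslinked with 0.1% formaldehyde after washing, ligated by proximity, amplified and sequenced. For binding signal, each hexamer's read frequency for a factor is divided by its frequency for the tag-only sample.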
# ETV5 = ETV5 (Homo sapiens, UniProt P41161 1-510); details: protein: recombinant; tags: N-terminal GST; dsDNA, one strand shown
# In short: as §1
# HSF1 = HSF1 (Homo sapiens, UniProt Q00613 1-529); details: protein: recombinant; tags: N-terminal GST; chain copies: 3; dsDNA, one strand shown
# In short: as §1
# SPIC = target: T2, SPIC (Homo sapiens, UniProt Q8N5J4 1-248); details: protein: recombinant; tags: N-terminal GST; dsDNA, one strand shown
# T2 sequence: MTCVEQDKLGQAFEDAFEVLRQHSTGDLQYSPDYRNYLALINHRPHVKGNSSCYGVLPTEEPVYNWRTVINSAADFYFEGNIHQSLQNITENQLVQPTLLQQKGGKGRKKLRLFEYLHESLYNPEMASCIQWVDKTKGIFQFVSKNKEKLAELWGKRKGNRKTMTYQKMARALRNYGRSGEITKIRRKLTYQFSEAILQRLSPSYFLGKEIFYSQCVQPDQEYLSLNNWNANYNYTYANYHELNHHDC
# In short: as §1
# ELF4 = ELF4 (Homo sapiens, UniProt Q99607 1-663); details: protein: recombinant; tags: N-terminal GST; dsDNA, one strand shown
# In short: as §1
# ELK4 = target: T3, ELK4 (Homo sapiens, UniProt P28324-2 1-405); details: protein: recombinant; tags: N-terminal GST; dsDNA, one strand shown
# T3 sequence: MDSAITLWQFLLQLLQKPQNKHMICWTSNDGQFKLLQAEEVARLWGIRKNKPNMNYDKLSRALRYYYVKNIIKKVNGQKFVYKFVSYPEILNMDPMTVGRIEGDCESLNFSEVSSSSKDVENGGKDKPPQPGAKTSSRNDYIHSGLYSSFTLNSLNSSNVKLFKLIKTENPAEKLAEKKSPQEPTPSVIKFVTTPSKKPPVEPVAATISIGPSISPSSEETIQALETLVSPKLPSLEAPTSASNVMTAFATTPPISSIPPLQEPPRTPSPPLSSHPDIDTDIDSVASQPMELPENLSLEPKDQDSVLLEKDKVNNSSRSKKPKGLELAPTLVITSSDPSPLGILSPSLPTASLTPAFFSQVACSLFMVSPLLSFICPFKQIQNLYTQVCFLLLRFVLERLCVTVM
# In short: as §1
# ETV2 = target: T4, ETV2 (Homo sapiens, UniProt O00321 1-342); details: protein: recombinant; tags: N-terminal GST; dsDNA, one strand shown
# T4 sequence: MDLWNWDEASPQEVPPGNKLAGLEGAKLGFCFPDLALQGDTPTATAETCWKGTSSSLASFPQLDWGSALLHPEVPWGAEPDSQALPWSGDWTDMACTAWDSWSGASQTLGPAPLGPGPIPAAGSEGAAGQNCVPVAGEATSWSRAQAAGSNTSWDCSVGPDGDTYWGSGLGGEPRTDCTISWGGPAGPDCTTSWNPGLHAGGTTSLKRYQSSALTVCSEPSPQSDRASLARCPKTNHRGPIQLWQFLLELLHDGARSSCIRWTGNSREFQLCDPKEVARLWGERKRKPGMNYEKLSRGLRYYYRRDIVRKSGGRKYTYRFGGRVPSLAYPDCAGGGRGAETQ
# In short: as §1
# ELF3 = target: T5, ELF3 (Homo sapiens, UniProt P78545 1-371); details: protein: recombinant; tags: N-terminal GST; dsDNA, one strand shown
# T5 sequence: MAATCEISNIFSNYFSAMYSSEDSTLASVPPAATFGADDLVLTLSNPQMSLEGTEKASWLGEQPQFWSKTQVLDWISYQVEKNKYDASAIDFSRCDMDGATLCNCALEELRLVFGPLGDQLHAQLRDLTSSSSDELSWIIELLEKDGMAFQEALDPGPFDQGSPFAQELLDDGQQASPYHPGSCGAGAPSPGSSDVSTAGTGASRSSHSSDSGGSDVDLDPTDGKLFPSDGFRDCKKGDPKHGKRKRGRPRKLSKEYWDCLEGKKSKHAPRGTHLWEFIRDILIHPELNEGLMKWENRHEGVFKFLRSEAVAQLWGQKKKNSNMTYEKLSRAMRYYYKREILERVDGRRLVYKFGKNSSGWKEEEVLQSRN
# In short: as §1
# CRX = CRX (Homo sapiens, UniProt O43186 1-299); details: protein: recombinant; tags: N-terminal GST; dsDNA, one strand shown
# In short: as §1
# ETV1 = ETV1 (Homo sapiens, UniProt P50549 1-477); details: protein: recombinant; tags: N-terminal GST; dsDNA, one strand shown
# In short: as §1
# ERF = target: T6, ERF (Homo sapiens, UniProt P50548 1-548); details: protein: recombinant; tags: N-terminal GST; dsDNA, one strand shown
# T6 sequence: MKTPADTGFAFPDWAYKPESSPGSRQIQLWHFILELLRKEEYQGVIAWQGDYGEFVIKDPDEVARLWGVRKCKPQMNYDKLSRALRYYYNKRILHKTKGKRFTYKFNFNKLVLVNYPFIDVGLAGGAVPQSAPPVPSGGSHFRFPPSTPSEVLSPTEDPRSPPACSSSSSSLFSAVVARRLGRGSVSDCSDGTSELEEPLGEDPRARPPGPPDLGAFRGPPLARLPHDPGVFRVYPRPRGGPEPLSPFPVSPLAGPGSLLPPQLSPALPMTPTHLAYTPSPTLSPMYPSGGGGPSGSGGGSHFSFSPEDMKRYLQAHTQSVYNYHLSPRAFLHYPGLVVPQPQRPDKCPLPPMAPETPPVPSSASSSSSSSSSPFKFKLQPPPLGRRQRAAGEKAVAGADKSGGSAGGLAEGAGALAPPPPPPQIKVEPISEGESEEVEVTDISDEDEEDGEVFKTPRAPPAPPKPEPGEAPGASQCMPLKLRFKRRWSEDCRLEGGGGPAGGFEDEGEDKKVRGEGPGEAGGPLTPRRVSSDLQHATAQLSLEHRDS
# In short: as §1
# ETV3L = target: T7, ETV3L (Homo sapiens, UniProt Q6ZN32 1-361); details: protein: recombinant; tags: N-terminal GST; dsDNA, one strand shown
# T7 sequence: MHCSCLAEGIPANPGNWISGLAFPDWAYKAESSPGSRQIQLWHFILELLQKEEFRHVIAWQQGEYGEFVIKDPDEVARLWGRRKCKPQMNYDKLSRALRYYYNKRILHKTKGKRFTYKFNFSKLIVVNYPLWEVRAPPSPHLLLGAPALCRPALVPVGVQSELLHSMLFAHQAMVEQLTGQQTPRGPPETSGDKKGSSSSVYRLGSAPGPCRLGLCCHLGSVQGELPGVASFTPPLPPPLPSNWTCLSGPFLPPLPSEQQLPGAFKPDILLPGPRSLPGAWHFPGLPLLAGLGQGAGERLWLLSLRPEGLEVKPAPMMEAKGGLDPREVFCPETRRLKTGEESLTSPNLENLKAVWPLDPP
# In short: as §1
# ETS2 = target: T8, ETS2 (Homo sapiens, UniProt P15036 1-469); details: protein: recombinant; tags: N-terminal GST; dsDNA, one strand shown
# T8 sequence: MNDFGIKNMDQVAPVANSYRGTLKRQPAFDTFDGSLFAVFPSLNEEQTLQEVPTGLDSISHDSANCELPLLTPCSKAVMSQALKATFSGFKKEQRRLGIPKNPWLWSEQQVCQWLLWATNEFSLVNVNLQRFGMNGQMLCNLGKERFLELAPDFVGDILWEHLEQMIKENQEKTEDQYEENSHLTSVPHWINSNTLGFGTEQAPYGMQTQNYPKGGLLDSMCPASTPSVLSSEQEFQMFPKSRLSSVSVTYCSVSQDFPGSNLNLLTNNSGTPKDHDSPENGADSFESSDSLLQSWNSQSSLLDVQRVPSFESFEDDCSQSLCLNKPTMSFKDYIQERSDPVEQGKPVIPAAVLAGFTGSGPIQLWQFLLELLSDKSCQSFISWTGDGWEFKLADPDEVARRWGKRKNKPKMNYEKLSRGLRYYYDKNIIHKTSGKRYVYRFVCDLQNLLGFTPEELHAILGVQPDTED
# In short: as §1
# SPDEF = target: T9, SPDEF (Homo sapiens, UniProt O95238 1-335); details: protein: recombinant; tags: N-terminal GST; dsDNA, one strand shown
# T9 sequence: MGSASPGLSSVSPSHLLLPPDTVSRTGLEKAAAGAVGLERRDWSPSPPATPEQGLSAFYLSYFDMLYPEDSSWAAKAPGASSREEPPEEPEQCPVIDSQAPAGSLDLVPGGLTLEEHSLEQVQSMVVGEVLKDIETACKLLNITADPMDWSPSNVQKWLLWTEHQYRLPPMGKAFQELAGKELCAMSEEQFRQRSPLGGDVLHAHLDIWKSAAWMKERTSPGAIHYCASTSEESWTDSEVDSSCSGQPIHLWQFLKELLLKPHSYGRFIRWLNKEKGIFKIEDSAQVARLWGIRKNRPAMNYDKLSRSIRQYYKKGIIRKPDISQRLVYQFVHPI
# In short: as §1
# ETV7 = target: T10, ETV7 (Homo sapiens, UniProt Q9Y603 1-341); details: protein: recombinant; tags: N-terminal GST; dsDNA, one strand shown
# T10 sequence: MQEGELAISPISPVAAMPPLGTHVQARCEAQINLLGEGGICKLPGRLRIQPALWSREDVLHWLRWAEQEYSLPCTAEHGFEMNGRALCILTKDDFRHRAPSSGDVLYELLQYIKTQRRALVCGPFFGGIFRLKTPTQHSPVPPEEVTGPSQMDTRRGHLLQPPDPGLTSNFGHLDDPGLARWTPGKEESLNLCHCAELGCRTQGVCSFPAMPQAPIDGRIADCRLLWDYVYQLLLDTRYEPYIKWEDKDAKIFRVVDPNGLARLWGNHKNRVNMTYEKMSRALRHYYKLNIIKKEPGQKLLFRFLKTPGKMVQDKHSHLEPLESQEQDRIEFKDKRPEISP
# In short: as §1
# ELF5 = target: T11, ELF5 (Homo sapiens, UniProt Q9UKW6-2 1-255); details: protein: recombinant; tags: N-terminal GST; dsDNA, one strand shown
# T11 sequence: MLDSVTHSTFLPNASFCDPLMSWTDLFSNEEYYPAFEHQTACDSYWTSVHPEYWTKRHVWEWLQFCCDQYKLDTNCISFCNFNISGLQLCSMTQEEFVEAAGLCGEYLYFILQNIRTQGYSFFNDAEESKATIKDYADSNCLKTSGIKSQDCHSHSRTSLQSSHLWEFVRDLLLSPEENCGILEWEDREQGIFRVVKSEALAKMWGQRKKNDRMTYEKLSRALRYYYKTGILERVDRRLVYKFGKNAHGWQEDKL
# In short: as §1
# ETV3 = target: T12, ETV3 (Homo sapiens, UniProt P41162-2 1-143); details: protein: recombinant; tags: N-terminal GST; dsDNA, one strand shown
# T12 sequence: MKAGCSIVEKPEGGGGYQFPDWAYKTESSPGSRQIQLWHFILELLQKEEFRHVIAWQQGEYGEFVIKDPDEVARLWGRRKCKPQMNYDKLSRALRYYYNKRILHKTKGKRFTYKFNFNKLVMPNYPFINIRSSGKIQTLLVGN
# In short: as §1
# ETV6 = ETV6 (Homo sapiens, UniProt P41212 1-452); details: protein: recombinant; tags: N-terminal GST; dsDNA, one strand shown
# In short: as §1
# Chain of HSF1 (Q00613 whole entry): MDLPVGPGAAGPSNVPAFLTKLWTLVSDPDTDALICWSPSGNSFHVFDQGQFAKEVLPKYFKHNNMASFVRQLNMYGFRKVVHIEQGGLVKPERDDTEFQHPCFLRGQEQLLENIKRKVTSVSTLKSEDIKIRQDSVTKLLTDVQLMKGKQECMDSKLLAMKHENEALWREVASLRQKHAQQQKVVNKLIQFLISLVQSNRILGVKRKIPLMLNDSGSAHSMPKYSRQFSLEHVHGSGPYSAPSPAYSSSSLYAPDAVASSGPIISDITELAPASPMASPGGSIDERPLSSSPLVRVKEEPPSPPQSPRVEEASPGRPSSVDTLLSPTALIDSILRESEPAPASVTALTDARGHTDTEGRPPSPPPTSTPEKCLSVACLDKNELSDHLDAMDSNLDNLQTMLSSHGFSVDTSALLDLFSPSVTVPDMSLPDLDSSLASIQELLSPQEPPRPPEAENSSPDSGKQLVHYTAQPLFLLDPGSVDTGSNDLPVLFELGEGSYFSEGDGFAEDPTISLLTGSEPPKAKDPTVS
# Chain of ETV1 (P50549 whole entry): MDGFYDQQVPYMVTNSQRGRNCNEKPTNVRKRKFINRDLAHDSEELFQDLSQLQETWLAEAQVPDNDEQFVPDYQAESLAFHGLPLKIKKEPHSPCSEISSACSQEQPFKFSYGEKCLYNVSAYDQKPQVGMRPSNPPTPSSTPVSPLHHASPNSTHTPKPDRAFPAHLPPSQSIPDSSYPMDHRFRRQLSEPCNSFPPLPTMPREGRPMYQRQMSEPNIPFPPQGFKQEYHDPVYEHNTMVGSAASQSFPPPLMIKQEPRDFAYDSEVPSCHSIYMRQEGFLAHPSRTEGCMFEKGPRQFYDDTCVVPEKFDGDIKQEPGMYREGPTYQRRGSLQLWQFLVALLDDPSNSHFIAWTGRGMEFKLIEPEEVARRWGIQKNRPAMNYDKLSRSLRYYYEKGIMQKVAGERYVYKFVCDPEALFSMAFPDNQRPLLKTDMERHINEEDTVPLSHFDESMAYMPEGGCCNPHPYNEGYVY
# Chain of ETV5 (P41161 whole entry): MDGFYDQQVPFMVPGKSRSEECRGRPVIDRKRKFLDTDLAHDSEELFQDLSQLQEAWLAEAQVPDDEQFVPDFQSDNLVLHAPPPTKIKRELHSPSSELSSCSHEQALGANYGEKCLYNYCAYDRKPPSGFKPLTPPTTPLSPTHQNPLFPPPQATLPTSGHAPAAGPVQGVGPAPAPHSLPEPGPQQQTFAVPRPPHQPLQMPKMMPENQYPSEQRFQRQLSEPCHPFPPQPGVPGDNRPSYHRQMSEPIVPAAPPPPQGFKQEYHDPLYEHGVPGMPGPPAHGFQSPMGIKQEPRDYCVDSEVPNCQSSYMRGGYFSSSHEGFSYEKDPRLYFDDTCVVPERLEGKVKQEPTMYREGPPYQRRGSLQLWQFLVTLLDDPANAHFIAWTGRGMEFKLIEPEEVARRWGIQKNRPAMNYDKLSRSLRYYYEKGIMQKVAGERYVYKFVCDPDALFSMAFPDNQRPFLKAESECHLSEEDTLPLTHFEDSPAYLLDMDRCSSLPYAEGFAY
# Chain of ETV6 (P41212 whole entry): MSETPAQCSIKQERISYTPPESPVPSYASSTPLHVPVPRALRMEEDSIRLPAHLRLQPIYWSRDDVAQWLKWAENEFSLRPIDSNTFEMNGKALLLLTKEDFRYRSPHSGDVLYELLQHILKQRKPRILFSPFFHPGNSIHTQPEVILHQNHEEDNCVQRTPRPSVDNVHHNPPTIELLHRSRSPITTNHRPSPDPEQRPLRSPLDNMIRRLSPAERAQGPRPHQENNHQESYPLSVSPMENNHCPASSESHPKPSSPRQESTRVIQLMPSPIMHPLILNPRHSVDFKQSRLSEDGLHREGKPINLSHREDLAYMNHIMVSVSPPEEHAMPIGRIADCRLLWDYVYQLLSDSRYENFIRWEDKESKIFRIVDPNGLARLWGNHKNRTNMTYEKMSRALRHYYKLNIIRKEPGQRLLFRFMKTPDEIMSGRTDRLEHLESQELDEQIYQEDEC
# Chain of ELF4 (Q99607 whole entry): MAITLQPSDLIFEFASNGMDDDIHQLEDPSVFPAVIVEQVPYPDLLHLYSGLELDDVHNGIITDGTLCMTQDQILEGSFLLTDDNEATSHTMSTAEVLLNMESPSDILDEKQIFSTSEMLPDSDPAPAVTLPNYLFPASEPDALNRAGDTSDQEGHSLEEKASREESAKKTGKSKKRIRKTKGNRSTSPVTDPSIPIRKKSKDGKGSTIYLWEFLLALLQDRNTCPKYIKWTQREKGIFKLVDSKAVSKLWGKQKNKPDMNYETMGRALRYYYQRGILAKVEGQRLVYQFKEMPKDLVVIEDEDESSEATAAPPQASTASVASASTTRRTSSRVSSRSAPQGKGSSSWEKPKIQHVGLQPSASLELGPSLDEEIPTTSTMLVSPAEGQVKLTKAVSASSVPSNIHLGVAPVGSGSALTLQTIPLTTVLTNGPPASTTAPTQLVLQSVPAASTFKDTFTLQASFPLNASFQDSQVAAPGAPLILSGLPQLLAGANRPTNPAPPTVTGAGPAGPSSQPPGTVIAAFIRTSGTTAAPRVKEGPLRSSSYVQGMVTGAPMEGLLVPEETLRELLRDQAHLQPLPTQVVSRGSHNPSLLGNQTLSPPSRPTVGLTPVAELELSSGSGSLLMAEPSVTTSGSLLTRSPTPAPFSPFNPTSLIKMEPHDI
# Chain of CRX (O43186 whole entry): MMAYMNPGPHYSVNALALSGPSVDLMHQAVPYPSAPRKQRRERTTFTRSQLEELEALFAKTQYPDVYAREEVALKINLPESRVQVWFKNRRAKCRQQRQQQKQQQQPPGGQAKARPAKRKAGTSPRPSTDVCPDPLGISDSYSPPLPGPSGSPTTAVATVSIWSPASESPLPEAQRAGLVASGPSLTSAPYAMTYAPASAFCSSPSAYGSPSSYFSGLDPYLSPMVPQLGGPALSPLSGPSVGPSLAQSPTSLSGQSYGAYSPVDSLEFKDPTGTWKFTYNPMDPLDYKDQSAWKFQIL
sequence,measurement,setting,value
TTCAAT,binding signal,FEV,"1.31 fold enrichment (6-mer frequency, TF over GST control)"
same,binding signal,ETV5,"1.32 fold enrichment (6-mer frequency, TF over GST control)"
same,binding signal,HSF1,"1.27 fold enrichment (6-mer frequency, TF over GST control)"
same,binding signal,SPIC,"1.43 fold enrichment (6-mer frequency, TF over GST control)"
same,binding signal,ELF4,"1.33 fold enrichment (6-mer frequency, TF over GST control)"
same,binding signal,ELK4,"1.42 fold enrichment (6-mer frequency, TF over GST control)"
same,binding signal,ETV2,"1.43 fold enrichment (6-mer frequency, TF over GST control)"
same,binding signal,ELF3,"1.36 fold enrichment (6-mer frequency, TF over GST control)"
same,binding signal,CRX,"1.38 fold enrichment (6-mer frequency, TF over GST control)"
same,binding signal,ETV1,"1.45 fold enrichment (6-mer frequency, TF over GST control)"
same,binding signal,ERF,"1.32 fold enrichment (6-mer frequency, TF over GST control)"
same,binding signal,ETV3L,"1.47 fold enrichment (6-mer frequency, TF over GST control)"
same,binding signal,ETS2,"1.42 fold enrichment (6-mer frequency, TF over GST control)"
same,binding signal,SPDEF,"1.32 fold enrichment (6-mer frequency, TF over GST control)"
same,binding signal,ETV7,"1.3 fold enrichment (6-mer frequency, TF over GST control)"
same,binding signal,ELF5,"1.26 fold enrichment (6-mer frequency, TF over GST control)"
same,binding signal,ETV3,"1.37 fold enrichment (6-mer frequency, TF over GST control)"
same,binding signal,ETV6,"1.35 fold enrichment (6-mer frequency, TF over GST control)"
